According to PubChem BioAssay (Tox21):
“And” between values parts separate entries of the source, which are not always exact repeats. Identical values can stand only once. Results filed as inconclusive are left out. Some structures have more than one record in an assay (separate samples or runs), and their calls can disagree. The source made the active and inactive calls. Unless noted, calls follow the shape of the dose curve; as a rule, active = well fitted curve in the direction sought with a large enough effect in the repeat runs; inconclusive = weak or mixed curves; inactive = no such curve, though single readings can be large; an effect the other way counts as inactive or inconclusive.

Legend:
[1] = qHTS assay for small molecules that induce genotoxicity in human embryonic kidney cells expressing luciferase-tagged ATAD5 (AID 651632); also: nearly all actives have a fitted effect of over 15% in size; also: potency is read from the fitted curve at half-maximal effect
How it was run: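 Cells were seeded at 2,000 per well, dosed with compound, and incubated 16 hr at 37C in 5% CO2. Luciferase activity was then quantified after a 30 min room-temperature incubation with Amplite.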

[2] = qHTS assay for small molecules that induce genotoxicity in human embryonic kidney cells expressing luciferase-tagged ATAD5 - cell viability (AID 651634; calls by dose curve; also: nearly all actives have a fitted effect of over 25% in size; also: potency is read from the fitted curve at half-maximal effect)
How it was run: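 Cells (HEK293T, luciferase-tagged ATAD5) are seeded at 2,000 per well, dosed with compound or DMSO vehicle, and incubated 15.5 hr at 37C and 5% CO2. CellTiter-Fluor is added for 30 min before fluorescence is measured.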

[3] = qHTS assay for small molecule disruptors of the mitochondrial membrane potential - cell viability (AID 720634; calls by dose curve; also: nearly all actives have a fitted effect of over 20% in size; also: potency is read from the fitted curve at half-maximal effect)
How it was run: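 Cytotoxicity was measured by ATP quantitation in HepG2 wells that had first been treated with compound for 1 hr and stained with m-MPI dye; CellTiter-Glo incubation was 30 min at room temperature.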

[4] = qHTS assay to test for compound auto fluorescence at 590 nm (red) in HepG2 cells (AID 720674)
How it was run: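 Intrinsic compound fluorescence in the red window (Ex/Em 540/590 nm) is measured in attached HepG2 cells exposed for 1 hr, DMSO vehicle as baseline, benchmarked to Rose Bengal sodium.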

[5] = qHTS assay to test for compound auto fluorescence at 535 nm (green) in HepG2 cells (AID 720675); also: potency is read from the fitted curve at half-maximal effect
[6] = qHTS assay to test for compound auto fluorescence at 460 nm (blue) in HEK293 cells (AID 720678); also: potency is read from the fitted curve at half-maximal effect
How it was run: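 Blue read-out at excitation 405 nm and emission 460 nm follows overnight compound exposure of HEK293 cells at 37C in 5% CO2. Activity is given as auto fluorescence equivalency to triamterene.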

[7] = qHTS assay to test for compound auto fluorescence at 590 nm (red) in HEK293 cells (AID 720679)
How it was run: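 Red channel, Ex/Em 540/590nm; signal expressed as equivalency to Rose Bengal sodium. HEK293, 2,000 cells/well, 10% dialyzed FBS; 23 nL compound pinned after 4-5 hr attachment; overnight 37C/5% CO2 before reading.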

[8] = qHTS assay for small molecule disruptors of the mitochondrial membrane potential (AID 720635); also: potency is read from the fitted curve at half-maximal effect
How it was run: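 HepG2 cells (2,000/well) attached overnight at 37C, then took compound for 1 hr at 37C, 5% CO2. Mito-MPS dye was added for 30 min; fluorescence was read at 490/535 nm (monomers) and 540/590 nm (aggregates).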

[9] = qHTS assay for small molecule agonists of the p53 signaling pathway - cell viability (AID 651633; calls by dose curve; also: nearly all actives have a fitted effect of over 30% in size; also: potency is read from the fitted curve at half-maximal effect)
How it was run: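 p53RE-bla cells, seeded at 4,000 per well and rested 5 h at 37 C/5% CO2, received compounds in DMSO for 16 h at 37 C. CellTiter-Glo was then added, and luminescence was read after 30 min at room temperature to gauge cytotoxicity.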

Measured: Potency
Tags tell the direction and shape of the fitted curve or compound fluorescence and quenching.

OC1(c2ccc(Cl)c(C(F)(F)F)c2)CCN(CCCC(c2ccc(F)cc2)c2ccc(F)cc2)CC1
inactive: [1] | [3] | [4] | [5] | [6] | [7]
active: [2] 23.7 µM

CCc1cc(Cc2cc(CC)c(N)c(CC)c2)cc(CC)c1N
active: [8] 27.3 µM
inactive: [1] | [2] | [4] | [5] | [6] | [7]

O=C1CCCCCN1SSN1CCCCCC1=O
inactive: [1] | [3] | [4] | [5] | [6] | [7]

CCOC(=O)c1nc(C(Cl)(Cl)Cl)n(-c2ccc(Cl)cc2Cl)n1
inactive: [1] | [2] | [4] | [5] | [6] | [7]

CCCN(CCC)c1c([N+](=O)[O-])cc(C(F)(F)F)c(N)c1[N+](=O)[O-]
active: [8] 4.31 µM
inactive: [1] | [4] | [5] | [6] | [7]

Nc1ccc2cc(S(=O)(=O)O)cc(O)c2c1N=Nc1ccccc1C(F)(F)F
inactive: [1] | [3] | [4] | [5] | [6] | [7]

O=C(N/N=C/c1ccccc1O)c1ccncc1
active: [9] 3.76 µM
inactive: [3] | [4] | [5] | [6] | [7]

CCN(CC)CCNC(=O)c1c(C)[nH]c(/C=C2\C(=O)Nc3ccc(F)cc32)c1C
active: [9] 11.9 µM
inactive: [3] | [4] | [5] | [6] | [7]

COc1cccc(N)c1
inactive: [9] | [3] | [4] | [5] | [6] | [7]
active: [2] 13.8 µM

O=C(c1ccc(F)cc1)C1CCN(CCn2c(=O)[nH]c3ccccc3c2=O)CC1
inactive: [1] | [2] | [3] | [4] | [5] | [6] | [7]

CCC1=C[C@@H]2CN(C1)Cc1c([nH]c3ccccc13)[C@@](C(=O)OC)(c1cc3c(cc1OC)N(C)[C@H]1[C@@](O)(C(=O)OC)[C@H](OC(C)=O)[C@]4(CC)C=CCN5CC[C@]31[C@@H]54)C2
active: [1] 2.37 µM | [2] 1.19 µM
inactive: [3] | [4] | [5] | [6] | [7]

CC(C)(C)C(=O)OCOC(=O)C1N2C(=O)CC2S(=O)(=O)C1(C)C (configuration not stated)
inactive: [1] | [2] | [4] | [5] | [6] | [7]

Oc1ccc(N=Nc2ccccc2)cc1
inactive: [9] | [4] | [5] | [6] | [7]
active: [3] 6.95 µM | [8] 3.1 µM

CNc1ccc(O)cc1
inactive: [2] | [4] | [5] | [6] | [7]

O=C(OCC1CO1)C1CCCCC1C(=O)OCC1CO1 (configuration not stated)
inactive: [9] | [2] | [3] | [8] | [4] | [5] | [6] | [7]

CCCCCCCCCCCC(=O)NCCCN(C)C
inactive: [4] | [5] | [6] | [7]
active: [9] 27.3 µM

Cc1ccc2oc(CN(Cc3ccccc3)C(=O)Nc3c(F)cc(F)cc3F)c(-c3ccc(Cl)cc3)c2c1
active: [8] 18.7 µM
inactive: [1] | [2] | [4] | [5] | [6] | [7]

Cc1ccc(O)c(C(C)(C)C)c1
inactive: [1] | [4] | [5] | [6] | [7]
active: [3] 27.3 µM and 54.5 µM | [8] 5.44 µM and 27.3 µM

CC(C)c1ccc2c(c1)CC[C@H]1[C@](C)(CN)CCC[C@]21C
active: [2] 38.6 µM
inactive: [1] | [4] | [5] | [6] | [7]

Cc1cc(O)c2ccccc2c1O
inactive: [1] | [2] | [3] | [4] | [5] | [6] | [7]

CC1=C(/C=C/C(C)=C/C=C/C(C)=C/C=O)C(C)(C)CCC1
active: [9] 43 µM | [2] 60.8 µM | [8] 15.3 µM
inactive: [4] | [5] | [6] | [7]

CCN(C(=O)N(CC)c1ccccc1)c1ccccc1
inactive: [1] | [2] | [4] | [5] | [6] | [7]

Nc1ccc2c3c(cccc13)-c1ccccc1-2
active: [8] 4.91 µM | [5] 39.8 µM
inactive: [1] | [4] | [7]

OCCN(CCO)c1nc(N2CCCCC2)c2nc(N(CCO)CCO)nc(N3CCCCC3)c2n1
inactive: [1] | [3] | [4] | [5] | [7]
active: [6] 12.6 µM [fluorescent]

CC(C)CCCCCCCCCCCCCCC(=O)O
inactive: [1] | [2] | [4] | [5] | [6] | [7]

S=c1[nH]c2ccccc2s1
active: [8] 26.6 µM and 27.3 µM
inactive: [9] | [2] | [3] | [4] | [5] | [6] | [7]

CN1CCC(Nc2ncc3ncnc(Nc4ccc(F)c(Cl)c4)c3n2)CC1
inactive: [2] | [3] | [4] | [5] | [7]

Clc1ccccc1C(c1ccccc1)(c1ccccc1)n1ccnc1
inactive and 54.5 µM (active): [3]
active: [8] 10.1 µM and 9.69 µM
inactive: [1] | [4] | [5] | [6] | [7]

Nc1ccccc1O
active: [8] 60.3 µM
inactive: [1] | [3] | [4] | [5] | [6] | [7]

CC(C)(C)c1ccc(C(=O)CCCN2CCC(OC(c3ccccc3)c3ccccc3)CC2)cc1
inactive: [2] | [3] | [4] | [5] | [6] | [7]

CCCCCCCCNC(C)C(O)c1ccc(SC(C)C)cc1 (configuration not stated)
active: [2] 10.6 µM
inactive: [1] | [4] | [5] | [6] | [7]

O=[N+]([O-])c1cc(Cl)c(Cl)c(Cl)c1Cl
inactive: [9] | [2] | [3] | [4] | [5] | [6] | [7]

O=[N+]([O-])c1cc([N+](=O)[O-])c2ccc(S(=O)(=O)O)cc2c1O
active: [2] 21.6 µM
inactive: [9] | [3] | [8] | [4] | [5] | [6] | [7]

CC(C)(C)NC(=O)[C@@H]1C[C@@H]2CCCC[C@@H]2CN1C[C@@H](O)[C@H](Cc1ccccc1)NC(=O)[C@H](CC(N)=O)NC(=O)c1ccc2ccccc2n1
active: [8] 43.8 µM
inactive: [1] | [3] | [4] | [5] | [6] | [7]

CSc1ccc2c(c1)C(N1CCN(C)CC1)Cc1ccccc1S2 (configuration not stated)
inactive: [1] | [3] | [4] | [5] | [6] | [7]

OCCCCCCCCCCCCBr
inactive: [1] | [3] | [4] | [5] | [6] | [7]
active: [8] 62.1 µM

[Cl][Au]([Cl])[Cl]
inactive: [3] | [4] | [5] | [6] | [7]
active: [9] 68.6 µM | [2] 30.6 µM

O=CC=C(c1ccccc1)c1ccccc1
active: [8] 30.9 µM
inactive: [1] | [2] | [4] | [5] | [6] | [7]

On1ccccc1=S
inactive: [3] | [4] | [5] | [6] | [7]
active: [8] 0.762 µM

COc1cc(-c2nc(NC(=O)c3cc4cc(C)cc(C)c4n3CC(=O)O)sc2CCC2CCCCC2)c(OC)cc1Cl
active: [2] 39.7 µM
inactive: [1] | [3] | [4] | [5] | [6] | [7]

COc1ccc(CN2CCN(C(c3ccc(F)cc3)c3ccc(F)cc3)CC2)c(OC)c1OC
active: [2] 21.1 µM
inactive: [1] | [3] | [4] | [5] | [6] | [7]
